Data taken from PubChem BioAssay.
Values joined by “and” are separate entries in the source; they are usually repeats but may differ in a detail not shown here. Equal entries are not always repeated. Inconclusive results are not listed. Active and inactive are the calls of the source. Unless noted, the limit is not given here; nearly all actives have AC50 up to about 30 µM.

Experiments:
[1] = growth inhibition of DIPG glioma cells, dose response, cell-based, JHH-DIPG-1, MIPE4.0, CellTiter-Glo, qHTS (AID 1347062; cut-off not given, nearly all actives have AC50 up to about 27 µM;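 as to AC50: cells exposed to compound for two days before readout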); conditions: JHH-DIPG-1 viability, CellTiter-Glo ATP luminescence
[2] = growth inhibition of DIPG glioma cells, dose response, cell-based, SU-DIPG-IV, MIPE4.0, CellTiter-Glo, qHTS (AID 1347063); conditions: SU-DIPG-IV viability, CellTiter-Glo ATP luminescence;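 also: compound exposure lasted 48 hours before the viability readout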
[3] = growth inhibition of DIPG glioma cells, dose response, cell-based, SU-DIPG-XIII, MIPE5.0, CellTiter-Glo, qHTS (AID 1347064; cut-off not given, nearly all actives have AC50 up to about 23 µM;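 as to AC50: cells exposed to compound for 48 hours before the viability read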); conditions: SU-DIPG-XIII viability, CellTiter-Glo ATP luminescence
[4] = SU-DIPG-VI glioma cell viability, MIPE4.0 library, CellTiter-Glo luminescence, qHTS (AID 1347066); conditions: CellTiter-Glo ATP luminescence;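 also: cells exposed to compound for 48 hours before readout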
[5] = JHH-DIPG-1 glioma cell viability, MIPE5.0 library, CellTiter-Glo luminescence, qHTS (AID 1347067; cut-off not given, nearly all actives have AC50 up to about 26 µM;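 also: cells exposed to compound for 48 hours before readout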); conditions: JHH-DIPG-1 glioma viability, CellTiter-Glo ATP luminescence
[6] = SU-DIPG-XXV glioma cell viability, MIPE5.0 library, qHTS (AID 1347068; cut-off not given, nearly all actives have IC50 up to about 30 µM;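 as to IC50: cells exposed to compound for 48 hours before viability readout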)
[7] = growth inhibition of DIPG glioma cells, dose response, cell-based, SU-DIPG-XIII, MIPE4.0, CellTiter-Glo, qHTS (AID 1347061; cut-off not given, nearly all actives have AC50 up to about 37 µM;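 also: cells exposed to compound for 48 hours before readout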); conditions: SU-DIPG-XIII viability, CellTiter-Glo ATP luminescence
[8] = sensitizers of A549 cells to miR-34 induction, primary screen, imaging, A549 dox-inducible miR-34, nuclei and caspase counts (AID 1347080;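 active = compounds whose cell count with miR-34 switched on is under 0.7 times the count with it off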); conditions: A549 miR-34 inducible, Hoechst nuclei count, 48 h
[9] = viability loss in pontine glioma line – cell-based, SU-DIPG-XXV, MIPE5.0, CellTiter-Glo, qHTS, dose response (AID 1347065; cut-off not given, nearly all actives have AC50 up to about 26 µM;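 also: cells exposed to compound for 48 hours before ATP readout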); conditions: CellTiter-Glo ATP luminescence
[10] = survival rescue of mitochondrial mutant cells in low glucose, primary screen, MELAS cybrids, Rieske KO mouse fibroblasts, CellTiter-Glo (AID 1508586;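 active = mean z-score across replicates of 1.96 or higher in either the MELAS or the Rieske mutant cell line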;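 also: z relative to plate mean and SD of compound and empty wells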)
[11] = stronger effect = lower value, cell number ratio, induced over uninduced
[12] = measured here: relative caspase fold change +Dox/-Dox
[13] = measured here: total cells with miR-34 induction, stronger effect = lower value
[14] = measured here: total cells without miR-34 induction
[15] = MELAS cybrid survival, CellTiter-Glo 48 h, stronger effect = higher value
[16] = Rieske KO mouse fibroblast survival, CellTiter-Glo 72 h

With `C[C@H](NC(=O)[C@@H](O)c1cc(F)cc(F)c1)C(=O)N[C@@H]1C(=O)N(C)c2ccccc2-c2ccccc21` the outcome [1] was “inactive”, the outcome [2] was “inactive” and the outcome [3] was “inactive”. The outcome [4] was “inactive”, the outcome [5] was “inactive” and the outcome [6] was “inactive”.
In the case of `CC(=O)N(C)C1(c2ccccc2)CCN(CCC[C@]2(c3ccc(Cl)c(Cl)c3)CCCN(C(=O)c3ccccc3)C2)CC1`, the AC50 [1] is reported as 29.6 µM (active), the AC50 [2] is reported as 26.4 µM (active) and the AC50 [4] is reported as 33.2 µM (active).
With `COC(=O)C1=CO[C@@H](O)[C@@H]2C(CO)=CC[C@H]12` the outcome [7] was “inactive”, the fold change [8, 11] was 1 (inactive) and the fold change [8, 12] was 0.878. The cell count [8, 13] was 10100 and the cell count [8, 14] was 10100.
With `COc1ccc(Cn2ccc3ccc(C(=O)NO)cc32)cc1` the outcome [1] was “inactive”, the outcome [2] was “inactive” and the outcome [9] was “inactive”. The outcome [4] was “inactive”, the outcome [5] was “inactive” and the fold change [8, 11] was 0.793 (inactive). For the same compound, the fold change [8, 12] was 0.954, the cell count [8, 13] was 5300 and the cell count [8, 14] was 6690. The z-score [10, 15] was -0.343 (inactive) and the z-score [10, 16] was 0.636.
For `CC(=O)C1=C(O)C=C2Oc3c(C(C)=O)c(O)c(C)c(O)c3C2(C)C1=O` (stereo unspecified), the outcome [7] was “inactive” and the outcome [4] was “inactive”.
With `CC(C)(C)[C@H](NC(=O)c1ccc(N)c(Cl)c1)C(=O)N1CCC[C@H]1C(=O)N[C@H](C#N)CC(=O)O` the outcome [1] was “inactive”, the outcome [2] was “inactive” and the outcome [4] was “inactive”.
For `NC[C@@H]1O[C@H](O[C@H]2[C@@H](O)[C@H](O[C@@H]3[C@@H](O)[C@H](N)C[C@H](N)[C@H]3O[C@H]3O[C@H](CN)[C@@H](O)[C@H](O)[C@H]3N)O[C@@H]2CO)[C@H](N)[C@@H](O)[C@@H]1O`, the outcome [1] was “inactive”, the outcome [2] was “inactive” and the outcome [4] was “inactive”. The fold change [8, 11] was 0.891 (inactive) and 0.964 (inactive), the fold change [8, 12] was 0.356 and 1.26 and the cell count [8, 13] was 8260 and 10600. The cell count [8, 14] was 9270 and 11000, the z-score [10, 15] was -0.364 (inactive) and -0.26 (inactive) and the z-score [10, 16] was -0.155 and -1.25.
For `C=CC(=O)Nc1cccc(Nc2nc(NC3CCC(N(C)C)CC3)nc3c2ncn3C(C)C)c1` (stereo unspecified), the AC50 [1] was 0.187 µM (active) and the AC50 [2] was 0.0235 µM (active).
In the case of `Nc1ncnc2c1c(-c1cccc(OCc3ccccc3)c1)cn2C1CC(CN2CCC2)C1` (stereo unspecified), the AC50 [1] is reported as 11.8 µM (active), the AC50 [3] is reported as 0.525 µM (active) and the AC50 [9] is reported as 0.417 µM (active). For the same compound, the AC50 [4] was 2.96 µM (active), the AC50 [5] was 6.61 µM (active) and the fold change [8, 11] was 1.02 (inactive). For the same compound, the fold change [8, 12] was 0.834, the cell count [8, 13] was 2880 and the cell count [8, 14] was 2830. For the same compound, the z-score [10, 15] was -0.54 (inactive) and the z-score [10, 16] was -0.0242.
In the case of `COc1cc(C(=O)N2CCC(N3CCN(C)CC3)CC2)ccc1Nc1ncc2c(n1)N(C)c1ccccc1C(=O)N2C`, the AC50 [1] is reported as 16.6 µM (active), the AC50 [2] is reported as 16.6 µM (active) and the AC50 [5] is reported as 18.6 µM (active). For the same compound, the IC50 [6] was 20.9 µM (active).
For `CC(C)N(CC[C@H](c1ccccc1)c1cc(CO)ccc1O)C(C)C`, the outcome [1] was “inactive”, the outcome [2] was “inactive” and the outcome [4] was “inactive”.
In the case of `CCCn1c(=O)c2[nH]c(-c3cnn(Cc4cccc(C(F)(F)F)c4)c3)nc2n(CC)c1=O`, the outcome [1] is reported as “inactive”, the AC50 [9] is reported as 13.2 µM (active) and the outcome [4] is reported as “inactive”. The outcome [6] was “inactive”.
For `CC(=O)Nc1sc2c(c1-c1nc3ccccc3s1)CNC2`, the AC50 [1] was 23.5 µM (active), the AC50 [2] was 20.9 µM (active) and the outcome [4] was “inactive”.
With `O=C(Nc1nc2ccccc2n1CCN1CCOCC1)c1cccc([N+](=O)[O-])c1` the AC50 [1] was 14.8 µM (active), the AC50 [2] was 10.5 µM (active) and the outcome [6] was “inactive”. The fold change [8, 11] was 0.827 (inactive), the fold change [8, 12] was 1.35 and the cell count [8, 13] was 5540. It also gave a cell count [8, 14] of 6700.
For `COCCOC(=O)C1=C(C)NC2=C(C(=O)CC(c3ccccc3OC)C2)C1c1cccc(O)c1` (stereo unspecified), the outcome [1] was “inactive”, the outcome [4] was “inactive” and the outcome [6] was “inactive”.
